Here are results for 57 molecules from PubChem BioAssay AID1259310 (The Scripps Research Institute Molecular Screening Center, 2017).

Several values for one entry are separate records, joined by “and”; a condition that tells them apart may be missing. Equal values may be shown once. Among all 650,000 compounds or so, about 850 (0.13%) were called active. Rule as the data show it: active = normalized activity above about 1.9%; inactive = the rest. The sample as a whole holds a higher share of actives than the screen did.

The target in this assay is F-box/WD repeat-containing protein 7 (Homo sapiens) (UniProt Q969H0). Nature of the assay: FBW7 E3 ligase activators, primary screen, biochemical, AlphaScreen, human (AID 1259310).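 Also: purified mutant Fbw7 with reduced substrate affinity.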 Conditions: AlphaScreen FBW7–phospho-cyclin E peptide binding, activator screen; at 26.1 µM; active compounds read high.
Chain of F-box/WD repeat-containing protein 7 (Homo sapiens) (Q969H0 whole entry, looked up): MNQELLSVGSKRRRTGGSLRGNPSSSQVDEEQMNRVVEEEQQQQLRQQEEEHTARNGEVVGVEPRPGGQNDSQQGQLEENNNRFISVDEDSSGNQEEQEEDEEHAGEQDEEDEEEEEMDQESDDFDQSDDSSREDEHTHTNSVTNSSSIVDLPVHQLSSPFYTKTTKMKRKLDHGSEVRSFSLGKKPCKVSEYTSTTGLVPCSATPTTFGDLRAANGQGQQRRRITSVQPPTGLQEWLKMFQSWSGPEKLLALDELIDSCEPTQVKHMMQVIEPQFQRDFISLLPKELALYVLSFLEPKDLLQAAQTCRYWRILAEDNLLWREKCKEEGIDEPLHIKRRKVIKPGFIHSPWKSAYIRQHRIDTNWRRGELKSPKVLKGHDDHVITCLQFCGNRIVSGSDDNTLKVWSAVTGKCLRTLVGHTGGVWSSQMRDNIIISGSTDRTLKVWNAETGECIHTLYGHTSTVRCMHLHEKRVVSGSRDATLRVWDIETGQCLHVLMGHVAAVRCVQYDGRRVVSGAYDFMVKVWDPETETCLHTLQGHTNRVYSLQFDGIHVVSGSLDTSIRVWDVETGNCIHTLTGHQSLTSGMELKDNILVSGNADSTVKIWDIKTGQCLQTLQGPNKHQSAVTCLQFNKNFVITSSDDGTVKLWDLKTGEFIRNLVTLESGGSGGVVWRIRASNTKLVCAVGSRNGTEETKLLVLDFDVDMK
For `CN(C)c1ccc(C(c2nnnn2C(C)(C)C)N2CCN(Cc3ccccc3)CC2)cc1` (configuration not stated), the normalized activity (activation) was 1.85% (active).
As for `CC(=O)Nc1ccc(C(=O)NNC(=O)C(C)Oc2ccc(Cl)cc2Cl)cc1` (configuration not stated), the normalized activity (activation) is -1.25% (inactive).
Consider `C=CCOC(=O)C1=C(C)Nc2c(c(=O)n(C)c(=O)n2C)C1c1ccc2c(c1)OCO2` (configuration not stated), for which the normalized activity (activation) is 0.09% (inactive).
The result for `O=C(c1cnsc1)N1CCC(c2[nH]ncc2-c2ccncc2)CC1` reads 2.18% (active); that for `COc1cccc(-c2nc(C3CCCN(C(=O)CC(C)CC(=O)O)C3)n3ccccc23)c1` (configuration not stated), 0.94% (inactive).
`C=CCNC(=O)c1cc2c(=O)n3cccc(C)c3nc2n1C`: the normalized activity (activation) is 0.17% (inactive).
The result for `CC(C)c1ccc(OCC(=O)N/N=C/c2cccnc2)cc1` reads -0.04% (inactive); that for `Cc1sc2ncn3c(SCC(=O)N4CCc5ccccc54)nnc3c2c1C`, -0.09% (inactive).
The result for `C=CCn1c(=NC(=O)c2ccccc2[N+](=O)[O-])sc2cc(S(N)(=O)=O)ccc21` reads 0% (inactive); that for `Fc1ccc(Nc2nc(NCC3CCCO3)c3ccccc3n2)cc1` (configuration not stated), -0.11% (inactive); that for `CC(C)NCCOCCOc1cccc(Br)c1`, 0.35% (inactive).
Take `O=C(CC(=O)c1ccccc1O)c1ccccc1`: the normalized activity (activation) was 0.25% (inactive).
On to `CC(=O)Nc1ccc(Nc2nc(Nc3ccncn3)nc3nc[nH]c23)cc1`, for which the normalized activity (activation) is 0.11% (inactive).
The result for `O=C(NCCc1cccnc1)c1ccc2c(c1)CC(c1nc3ccc(-c4cn[nH]c4)cc3c(=O)[nH]1)CO2` (configuration not stated) reads 3.03% (active); that for `CC1CCCN(S(=O)(=O)c2cccc3cccnc23)C1` (configuration not stated), -0.09% (inactive).
The same measure for `O=C(Nc1ccc(I)cc1)OCCCc1ccccc1`: 0.21% (inactive).
Regarding `CSc1ncc(C(=O)Nc2ccc3c(c2)OCCO3)c(C)n1`, the normalized activity (activation) was 0.15% (inactive).
Consider `Cc1nc2c(C(=O)N3CCCC3)cnn2c(C)c1Cc1ccccc1Cl`, for which the normalized activity (activation) was -0.09% (inactive).
The result for `COCc1cc(C)nc(OCC(=O)c2ccccc2)c1C#N` reads 0.04% (inactive); that for `COC(=O)CNC(=O)CNS(=O)(=O)c1ccccc1[N+](=O)[O-]`, 0.14% (inactive).
Turning to `CCOC(=O)/C(C#N)=C/c1cc(C)n(-c2ccc(C(=O)OCC)cc2)c1C`, the normalized activity (activation) is -0.1% (inactive) and -0.13% (inactive).
For `O=C(COc1ccc(Cl)cc1)NNC(=O)C(Cc1ccccc1)N1C(=O)c2ccccc2C1=O` (configuration not stated), the normalized activity (activation) is 0.06% (inactive).
The result for `COc1ccc(SCC(=O)NNC(=S)Nc2ccccc2)cc1` reads 2.07% (active).
For the molecule `CCCCOc1ccc(/C=C/c2nc3ccccc3c(=O)n2-c2ccc(C)c(C)c2)cc1`, the normalized activity (activation) is -0.23% (inactive).
As for `O=C(Nc1ccc(N2CCOCC2)cc1)c1cccc(-n2nccc2NC(=O)C2CC2)c1`, the normalized activity (activation) is 0.06% (inactive).
Take `CCC(c1nnnn1CCC(C)C)N1CCN(C(=O)c2ccco2)CC1` (configuration not stated): the normalized activity (activation) is 2.16% (active).
As for `CCCCSc1nnc2c(n1)OC(c1ccc(N(C)C)cc1)Nc1ccccc1-2` (configuration not stated), the normalized activity (activation) was 0.3% (inactive).
With `COc1ccc(N=C2CCC(O)=C2C(C)=O)cc1`, the normalized activity (activation) is 0.05% (inactive).
`COc1cccc(NC(=O)Nc2ccc(-c3cn4c(C)c(C)nnc4n3)cc2)c1`: the normalized activity (activation) was 1.87% (active).
The result for `CC1=C(C#N)C(=O)N(CCCO)C(=O)/C1=C\c1ccc(-c2ccc(Cl)cc2)o1` reads -0.06% (inactive).
The result for `COC(=O)COc1ccc(S(=O)(=O)N2CCN(c3cc(Cl)ccc3C)CC2)cc1` reads -0.32% (inactive); that for `COc1ccc(/C=N/Nc2nc3nonc3nc2Nc2cccc(C)c2)cc1OC`, -0.17% (inactive).
In the case of `NC(=O)CN(c1ccccc1)S(=O)(=O)c1ccccc1[N+](=O)[O-]`, the normalized activity (activation) is -0.14% (inactive).
On to `COc1cccc(C(=O)N2CCN(C(=O)c3cccc(OC)c3)CC2)c1`, for which the normalized activity (activation) is 0% (inactive).
The same measure for `O=C(COC(=O)c1ccccc1F)NCc1ccco1`: -0.11% (inactive).
The same measure for `COc1ccc(C(=O)NCCC(=O)NC2CCCC2)cc1OC`: 0.02% (inactive); for `Cc1ccc(-c2csc(/C(C#N)=C/c3ccccc3[N+](=O)[O-])n2)cc1`: -0.09% (inactive); for `CCn1c(=N)n(CC(=O)c2cccc(OC)c2)c2ccccc21`: 2.64% (active).
The result for `CCOC(=O)N1CCC(NC(=O)CC2C(=O)NCCN2Cc2ccoc2)CC1` (configuration not stated) reads 0.27% (inactive); that for `CC(=O)c1cccc(-c2nc3ncnc(NCCOc4ccccc4)c3[nH]2)c1`, 0.01% (inactive).
Take `CCSCCOC(=O)C1=C(C)NC2=C(C(=O)CC(c3ccccc3)C2)C1c1ccc(OC)cc1OC` (configuration not stated): the normalized activity (activation) was 2.28% (active).
For the molecule `COc1ccc(C2=NN(c3ccccc3)C(c3ccc(F)cc3)C2)cc1` (configuration not stated), the normalized activity (activation) was 0.58% (inactive).
The same measure for `CCN1C(=O)c2cccc3c(NC(=O)C4CCCN4S(=O)(=O)c4ccc(OC)cc4)ccc1c23` (configuration not stated): -0.03% (inactive); for `CCC1(C)OC(=O)N(C)C1=O` (configuration not stated): 2.13% (active).
`CN(C)CCNC(=O)c1ccc(-c2cnc3c(NCc4ccc(F)cc4)nccn23)cc1`: the normalized activity (activation) was -0.01% (inactive).
The result for `CCOc1ccc(C(=O)Nc2ccccc2I)cc1[N+](=O)[O-]` reads -0.08% (inactive); that for `O=C(O)CSc1ccc2nnc(-c3ccc(F)cc3)n2n1`, 0.39% (inactive); that for `Cc1cccc2sc(NC(=O)c3ccc(S(=O)(=O)N4CC(C)CC(C)C4)cc3)nc12` (configuration not stated), 0.22% (inactive).
The result for `Oc1ccccc1-c1nc(CI)no1` reads 0.03% (inactive); that for `C[C@@H](c1ccccc1)n1c(=O)[nH]c2ncc(-c3ccccc3)nc21`, 0.05% (inactive); that for `O=C(CN(c1ccccc1)S(=O)(=O)c1ccccc1[N+](=O)[O-])N/N=C/c1ccco1`, 2.75% (active).
The result for `CN(C)CCN(C)c1nc(C2COc3ccc(C(N)=O)cc3C2)nc2ccc(-c3cn[nH]c3)cc12` (configuration not stated) reads 1.23% (inactive); that for `COc1ccc(N2CCN(C(CNC(=O)C(C)C)c3ccco3)CC2)cc1` (configuration not stated), 0% (inactive).
As for `C[C@@H](c1ccccc1)n1c(=O)[nH]c2ncc(-c3ccc(C(=O)N4CCN(C)CC4)cc3)nc21`, the normalized activity (activation) is -0.33% (inactive).
Take `O=C(CCCOc1ccc(Cl)cc1Cl)N1CCCC1`: the normalized activity (activation) was 0.05% (inactive).
The same measure for `O=C(CSc1nnc(Nc2ccccc2)s1)c1ccc(F)cc1`: -0.08% (inactive); for `CC(C)CC(C(=O)NC1CCCC1)N(C(=O)c1snc(C(N)=O)c1N)C1CCCC1` (configuration not stated): 0.18% (inactive).
